These results are taken from the OligoGym collection.
Note: reference of the scale not given here.

One assay concerns the target TAF3. The experiment in a line: pooled miR-30 sensor sort-seq; sequence = guide strand. As to conditions: shRNA.
As for TTCTTGAGAAGACACAATGGGT, the sensor-assay potency score (higher = more potent) was -1.17.

TTTCACTTTATCCTTCTCCTTA had a sensor-assay potency score (higher = more potent) of 0.0178.

TTGATTTTAAACTTGTAGGGAT returned a sensor-assay potency score (higher = more potent) of 0.554.

The next assay concerns the target TAF4. Described as above. As to conditions: shRNA.
On to TACATCTGGATGTAATTCCGTT, for which the sensor-assay potency score (higher = more potent) was -0.473.

In turn, TTAATGTCATCATCGTCCCGAA showed a sensor-assay potency score (higher = more potent) of -0.403.

TAGACATACACCTACATAGTAA yielded a sensor-assay potency score (higher = more potent) of -0.674.

With TAACTGTTCTGGATCTTCTTGT, the sensor-assay potency score (higher = more potent) is 0.732.

TTAAGTTCTCGGTATAACCTGC: the sensor-assay potency score (higher = more potent) is 0.0759.

As for ATTAATGTCATCATCGTCCCGA, the sensor-assay potency score (higher = more potent) was determined as 0.127.

Take TACATAACTTACTACATCTGGA: the sensor-assay potency score (higher = more potent) is -0.0503.

Regarding TATTCTTGCACTTTCTTCTGAC, the sensor-assay potency score (higher = more potent) amounted to 0.569.

Take TTACCTATTTCTAATATTCTTC: the sensor-assay potency score (higher = more potent) is -0.515.

Sequence TTTGTCGCGTGAACTGTCTGGG gave a sensor-assay potency score (higher = more potent) of 0.638.

TTAACTGTTCTGGATCTTCTTG: the sensor-assay potency score (higher = more potent) was -0.704.

Sequence TATTTTTCTGTGCAGCAGCTGC had a sensor-assay potency score (higher = more potent) of -0.881.

Another assay concerns the target TAF5. Described as above. As to conditions: shRNA.
On to TTGAATCTGCAAAACCTCCAGC, for which the sensor-assay potency score (higher = more potent) is 0.0484.

Consider TAATACTCGTAGGTCATCCTGG, for which the sensor-assay potency score (higher = more potent) is 0.422.

Take TTGATTGTAGACTAGCTCCAAG: the sensor-assay potency score (higher = more potent) is -0.676.

On to TTGTTTGACACTACGAAGCTTT, for which the sensor-assay potency score (higher = more potent) came out at 0.143.

As to TTATCTTATCCAACTTATCTGA, the sensor-assay potency score (higher = more potent) is -0.244.

Sequence TATCTGAATCTTTCAACTCAGG had a sensor-assay potency score (higher = more potent) of -1.06.

TAATCGAACTGTATTATCCATT registered a sensor-assay potency score (higher = more potent) of -0.885.

The sequence TATCTGTTGCTTACTACGCGGC gave a sensor-assay potency score (higher = more potent) of -0.346.

Regarding TATCTTATCCAACTTATCTGAA, the sensor-assay potency score (higher = more potent) is -0.846.

Regarding TAGTATTCTTCATACATTGTGG, the sensor-assay potency score (higher = more potent) was -0.781.

Sequence TAAGACTAGATAATACTCGTAG displayed a sensor-assay potency score (higher = more potent) of 0.809.

With TAAGTGAACAGACTGTATCAGT, the sensor-assay potency score (higher = more potent) was -0.556.

Another assay deals with TARBP2. Described as above. The following applies: shRNA.
For the sequence TGCTGCAGCAGTAAAAACCGGA, the sensor-assay potency score (higher = more potent) was -0.386.

For TTTCGTAGAGAATCCCAGGTGC, the sensor-assay potency score (higher = more potent) came out at 0.652.

TCGTACACAGGCGTCTTCCCTA: the sensor-assay potency score (higher = more potent) is -0.68.

TTCTCTCCTACTGAATTTCGTA yielded a sensor-assay potency score (higher = more potent) of -0.854.

Sequence TATTCTGGTCCCATACTCCTGC had a sensor-assay potency score (higher = more potent) of 0.18.

TTGCAGAGCCATGACACACAGT registered a sensor-assay potency score (higher = more potent) of -0.909.

Take TCCTGCAGAAGGCTGATCGGGG: the sensor-assay potency score (higher = more potent) is -1.33.

For TTTGAGAAGGTCGTACACAGGC, the sensor-assay potency score (higher = more potent) is -0.0476.

TGAATTTCGTAGAGAATCCCAG came in with a sensor-assay potency score (higher = more potent) of -0.515.

For TTTCTGCACCACCAGCTCCTGC, the sensor-assay potency score (higher = more potent) is -1.56.

Sequence TAGGACTACAGATGGAACTGGG showed a sensor-assay potency score (higher = more potent) of 0.0896.

For TTTCGAAGACCATCCAGGCGGG, the sensor-assay potency score (higher = more potent) is -0.916.
